Our source for the max response and Potency values is PubChem BioAssay (NCATS).

“And” between values parts separate entries of the source, which are not always exact repeats. Identical values can stand only once. Results filed as inconclusive are left out. Values without a mark were called inactive. The source made the active and inactive calls. Calls follow the shape of the dose curve; as a rule, active = well fitted curve in the direction sought with a large enough effect; inconclusive = small, poorly fitted or top-dose-only effect, or another doubt; inactive = no such curve, though single readings can be large or run the other way.
% is scaled to controls: 0 for no effect and ±100 for the full control effect; potency is read from the fitted curve at half-maximal effect.

The nature of this assay: qHTS Assay for Identifying Gametocytocidal Compounds (AID 743244).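 As to max response: actives lower the fluorescent signal which means gametocytes are killed.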 The note with it: P. falciparum 3D7 stage III-V gametocytes, alamarBlue, 72 h; max response: stronger effect = lower value. In short, it runs like this: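 Using 20,000 stage III–V 3D7 gametocytes per well, compounds were incubated 72 h under 37 °C/5% CO2. Viability was then assessed by 24 h alamarBlue reduction, measured fluorometrically at 525/598 nm.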
In the case of `CC[C@H]1OC(=O)[C@H](C)[C@@H](O[C@H]2C[C@@](C)(OC)[C@@H](O)[C@H](C)O2)[C@H](C)[C@@H](O[C@@H]2O[C@H](C)C[C@H](N(C)C)[C@H]2O)[C@](C)(O)C[C@@H](C)/C(=N\OCOCCOC)[C@H](C)[C@@H](O)[C@]1(C)O`, the max response was -7.41% and 9.46%.

`CCC[C@@H]1C[C@@H](C(=O)N[C@@H]([C@H]2O[C@H](SC)[C@H](OP(=O)(O)O)[C@@H](O)[C@H]2O)[C@H](C)Cl)N(C)C1`: the max response was 4.72% and 1.78%.

Turning to `Cc1ccccc1OCC(O)CNCCOc1ccc(C(N)=O)cc1` (stereo unspecified), the max response is 6.36%.

For the molecule `CCCC(=O)Nc1ncnc2c1ncn2[C@@H]1O[C@@H]2COP(=O)(O)O[C@H]2[C@H]1OC(=O)CCC`, the max response is -2.66%.

As for `CC[N+](C)(C)Cc1ccccc1Br`, the max response was 2.98%.

In the case of `COC(=O)[C@H]1[C@H]2C[C@@H]3c4[nH]c5ccccc5c4CCN3C[C@H]2C[C@@H](OC(=O)c2cc(OC)c(OC)c(OC)c2)[C@@H]1OC`, the Potency was 8910 nM (active).

Regarding `O=C1C(=O)c2ncccc2-c2cccnc21`, the Potency was 148 nM (active).

For the molecule `CO[C@@H]1[C@@H](O[C@@H]2O[C@H](C)[C@@H](O[C@H]3C[C@@](C)(O)[C@@H](O)[C@H](C)O3)[C@H](N(C)C)[C@H]2O)[C@@H](CC=O)C[C@@H](C)[C@@H](O[C@@H]2CC[C@H](N(C)C)[C@@H](C)O2)/C=C/C=C/C[C@@H](C)OC(=O)C[C@H]1O`, the max response was 23.5%.

As to `CCCCC(=O)O[C@]1(C(=O)CO)[C@H](C)C[C@H]2[C@@H]3CCC4=CC(=O)C=C[C@]4(C)[C@@]3(F)[C@@H](O)C[C@@]21C`, the max response is 12.3%.

Take `CC(=O)OCC(=O)[C@@]1(O)CC[C@H]2[C@@H]3C[C@H](C)C4=CC(=O)C=C[C@]4(C)[C@H]3[C@@H](O)C[C@@]21C`: the max response is -1.15%.

Turning to `COC(=O)CCC(=O)CN`, the max response was -0.174%.

`O=S(=O)(O)c1ccc2c(N=Nc3ccc(S(=O)(=O)O)c4ccccc34)c(O)c(S(=O)(=O)O)cc2c1`: the max response was 11.5%.

Regarding `COC(=O)C1=C(C#N)NC(C)=C(C(=O)OC(C)C)C1c1cccc([N+](=O)[O-])c1` (stereo unspecified), the max response was 13.2%.

For `C[C@]12CCC(=O)C=C1CC[C@@H]1[C@@H]2[C@@H](O)C[C@@]2(C)[C@H]1CC[C@]2(O)C(=O)COP(=O)(O)O`, the max response was -12.2%.

For `CC1(C)S[C@@H]2[C@H](NC(=O)Cc3ccccc3)C(=O)N2[C@H]1C(=O)O`, the max response was 14.5%.

`C#C[C@]1(O)CC[C@H]2[C@@H]3CCC4=CCCC[C@@H]4[C@H]3C(=C)C[C@@]21CC`: the max response is -1.95%.

Consider `CC(=O)N(CC(C)C(=O)O)c1c(I)cc(I)c(N)c1I` (stereo unspecified), for which the max response is 4.12%.

Consider `CN1C(=O)CN2CCc3ccccc3C2c2cc(Cl)ccc21` (stereo unspecified), for which the max response was 0.102%.

As for `CC1(C)O[C@@H]2C[C@H]3[C@@H]4CCC5=CC(=O)C=C[C@]5(C)[C@H]4[C@@H](O)C[C@]3(C)[C@]2(C(=O)CO)O1`, the max response was -15.3%.

As to `COc1ccc(CCNC[C@H](O)c2ccc(O)cc2)cc1OC`, the max response is 3.09%.

With `C#C[C@]1(O)CC[C@H]2[C@@H]3CCC4=C/C(=N/O)CC[C@@H]4[C@H]3CC[C@@]21CC`, the max response was -2.15%.

Regarding `Nc1nc(N)c2nc(CNc3ccc(C(=O)N[C@@H](CCC(=O)O)C(=O)O)cc3)cnc2n1`, the max response is 13.9%.

Turning to `CCCC(=O)O[C@]1(C(=O)COC(C)=O)CC[C@H]2[C@@H]3C[C@H](F)C4=CC(=O)C=C[C@]4(C)[C@@]3(F)[C@@H](O)C[C@@]21C`, the max response is 9.8%.

Take `CCOC(=O)O[C@]1(C(=O)COC(=O)CC)CC[C@H]2[C@@H]3CCC4=CC(=O)C=C[C@]4(C)[C@H]3[C@@H](O)C[C@@]21C`: the max response is 11.8%.

Regarding `CO[C@H]1C[C@H](O[C@H]2[C@H](C)[C@@H](O[C@@H]3O[C@H](C)C[C@H](N(C)C)[C@H]3OC(C)=O)[C@@H](C)C[C@]3(CO3)C(=O)[C@H](C)[C@@H](OC(C)=O)[C@@H](C)[C@@H](C)OC(=O)[C@@H]2C)O[C@@H](C)[C@@H]1OC(C)=O`, the max response was 7.91%.

With `COc1ccc(C[C@H](N)C(=O)N[C@H]2[C@@H](O)[C@H](n3cnc4c(N(C)C)ncnc43)O[C@@H]2CO)cc1`, the Potency was 1050 nM (active).
